# The sample as a whole holds a higher share of hits than the screen did.
# Pf Dd2 inh – blocks in vitro growth of P. falciparum Dd2 | P. falciparum Dd2 growth, SYBR Green, 72 h | AID 1347417 | Potency, µM (doses to about 28.9 µM), for the others: at the top dose activity, negative = inhibition, most hits filed as inhibitors | hit rate 4.3% among 120,000; active means well fitted inhibition curve with a large enough effect;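 further: plate controls were DMSO vehicle for no effect and reference drug for full effect; nearly all actives have a fitted effect of over 65% in size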
#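 Readout: SYBR Green fluorescence, 485 nm excitation, 535 nm emission, after ~16 h lysis at 37C. Before that, Dd2-infected red cells (2.5% hematocrit) grew 72 h with compound, 29 uM top final concentration.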
# * hit, by the source's call; i = inactive; [ ] = remark or other dose. Potency means the concentration at half of the fitted maximal effect.
SMILES,Pf Dd2 inh
Cc1nn(-c2ccc(C(F)(F)F)cc2)c(C)c1[C@@H]1C=C[C@@H](NC(=O)CCC(=O)O)C1,i
Cc1cn2nc(C(=O)NCc3ccc(Cl)cc3)cc2c(=O)[nH]1,4%
O=C(NCCc1cnc[nH]1)[C@@H]1C[C@H]2C(=O)NCCCCCCN(S(=O)(=O)c3ccccc3)[C@H]2C1,-29%
Cc1n[nH]c(C)c1CCC(=O)NCC1CCN(c2cc(-c3ccccc3)[nH]n2)CC1,i
CC(C)c1noc(C2CCCNCCC(=O)NCC2)n1 (stereo not given),i
COc1ccc(CNC(=O)CCCn2c(SCC(N)=O)nc3cc4c(cc3c2=O)OCO4)cc1,32%
COC(=O)c1ccc(NC(=O)CC2Nc3cc(C)c(C)cc3NC2=O)cc1 (stereo not given),4µM*
c1ccc([C@@H]2CNC[C@H]2COc2ccncc2)nc1,40%
CC(=O)N1CCC(NC2(Cc3cc(CN(C)Cc4ccccc4)on3)COC2)CC1,-13%[44.1 µM]
COCC1CN(S(=O)(=O)c2ccc(C#N)cc2)CC12CCNCC2 (stereo not given),5%
CCC(=O)N1CCCC1c1nc(CCOCC2CCOCC2)no1 (stereo not given),-23%
CCc1ccccc1Nc1nn2c(=O)c3ccc(C(=O)NC(C)c4ccccc4)cc3nc2s1 (stereo not given),1µM*
COc1ccc(OC)c(CCNC(=O)c2cnn(-c3ccc(C)cc3C)c2C2CCN(C(=O)OC(C)(C)C)CC2)c1,-12%
CN(Cc1nc2c(s1)CCCC2)C(=O)CN1C(=O)CSc2ccccc21,-6%
O=C(CCS(=O)(=O)c1cc(Br)cc2c1N(C(=O)C1CC1)CC2)N1CCN(c2cccc(C(F)(F)F)c2)CC1,10µM*
O=C(c1ccccn1)N1C[C@@H]2OCC(=O)N(CC3CCCCC3)[C@@H]2C1,2%[44.1 µM]
Cc1noc([C@@H]2CN(C(=O)CCC(C)C)C[C@H]2CO)n1,17%
Cc1cc(C)n(CCCN(C)C(=O)C2CC3(CCNCC3)CN2)n1 (stereo not given),1%
CCN(CC)Cc1nc(C2(O)CCN(C3CCCC3)CC2)cs1,i
O=C(O)c1ccc(CN2Cc3[nH]cnc3C[C@H]2c2nc(-c3cccc([N+](=O)[O-])c3)no2)cc1,-6%
CC1(c2cccnc2)N(Cc2ccccc2)C(=O)OC12CCN(C(=O)CN1CCOCC1)CC2 (stereo not given),-20%
O=C(Nc1ccc(Cl)cc1)N1CCC2(CC1)CCN(Cc1cccs1)c1ccccc1O2,1.4µM*
Cc1noc(C)c1C(=O)N1CCC2(CC1)CN(C(=O)N(C)C)Cc1ccccc1O2,-20%
COc1cc(O)ccc1CN1CCn2nnc(CCC(=O)N3CCCC3)c2C1,-17%
Cn1cc(C(=O)NCCc2ccc(Cl)cc2)c(=O)c2cc(S(=O)(=O)N3CCCCC3)ccc21,64%
SMILES,Pf Dd2 inh
COc1ccccc1Nc1ncc2c(n1)CN(C(=O)c1ccc(Oc3ccccc3)cc1)CCN2,8.9µM*
Cc1ccc(-c2nc3c(c(SCC(=O)Nc4ccccc4Cl)n2)Cc2c(CO)cnc(C)c2O3)cc1,19%
O=C(O)COCC(=O)N[C@H]1CO[C@H]2[C@@H]1OC[C@@H]2n1nnnc1Oc1ccc(-n2cncn2)cc1,17%
CCOC(=O)c1c(C)sc(-c2c(-c3cc(C)ccc3C)[nH]c3c2c(=O)n(C)c(=O)n3C)c1O,10µM*
O=C(C1CC1)N1CCN(Cc2ccccc2)CC(O)C1 (stereo not given),11%
COc1ccc(OC)c(NC(=O)Cn2cccc2-c2nc(-c3ccc(OC)c(F)c3)no2)c1,5%
COc1cc(F)ccc1-c1ccc2ncn(C3CC3)c(=O)c2n1,-18%[44.1 µM]
COc1ccc2cc3cc(C(=O)NCc4ccccc4OC)oc3nc2c1,i
O=C1CCN(S(=O)(=O)c2ccccc2)CCCC(C(=O)NCCN2CCCC2)CCN1 (stereo not given),22%
Cc1nc2c(c(C)nn2-c2ccccc2)c(C)c1CCC(=O)NCCc1ccccc1,-23%
COc1cc(NC(=O)N2CCc3c(sc4c3CCCC4)C2c2ccccc2)cc(OC)c1OC (stereo not given),16%
COc1ccccc1Nc1c2c(nc3ccc(NC(=O)c4cccc(OC)c4OC)cc13)CCCC2,5.6µM*
CCOC(=O)CCc1c(C)nc2c(c(C)nn2-c2ccc(C)cc2)c1C,15%
O=C(CN1C(=O)C2(SCC(=O)N2c2ccccc2)c2ccccc21)NCCc1ccccc1 (stereo not given),16%
Cc1ccc(C)c(NS(=O)(=O)c2ccc3c4c(cccc24)C(=O)N3)c1,-18%
COCc1ccc2c(c1)c(OC(C)(C)C(=O)NC1CC1)nn2Cc1ccccc1,i
COCCNc1c(-c2noc(C)c2C(=O)Nc2ccc(OC)nc2)cnn1C,2%[44.1 µM]
COC(=O)[C@@H]1Cc2ncn(Cc3ccccc3)c2CN1C(=O)COc1ccccc1,i
CCOc1ccccc1NC(=O)CSc1nc2c(c(=O)[nH]1)CCC2,i
FC1CCN(Cc2cn(Cc3ccccc3)nc2-c2cc3ccccc3o2)CC1,7.9µM*
CCOc1ccc(CC(=O)N2CCc3cc(OC)c(OC)cc3C2COc2ccc3c(C)cc(=O)oc3c2)cc1 (stereo not given),4µM*
Cc1ccc(-n2c(C3CCN(C(=O)Cc4ccc(Cl)cc4)CC3)n[nH]c2=O)cc1,13µM*
COC(=O)CC[C@H]1CNC(=O)[C@@H]2[C@@H](CCN2C(=O)NC(C)C)N1C,5%[44.1 µM]
CCc1nc(-c2c3n(c(=O)n(Cc4ccc(OC)c(F)c4)c2=O)CCCCC3)no1,i
Cc1cccc(-c2noc([C@@H]3Cc4nc[nH]c4CN3C(=O)CC(C)(C)CC(=O)O)n2)c1,i
SMILES,Pf Dd2 inh
CS(=O)(=O)N(C1CC1)C1CCOC2(CCN(C(=O)c3ccc(F)cc3)CC2)C1 (stereo not given),i
OCCc1cnc2c(-c3nc(-c4cccnn4)no3)cnn2c1,-24%
Cc1ccn(CC(=O)N2C[C@@H](CO)[C@H](c3nc(C4CC4)no3)C2)n1,25%
CC(c1cccs1)N(C)Cc1cccc(C(F)(F)F)c1 (stereo not given),16%[44.1 µM]
Cn1cc(S(=O)(=O)c2cccc(Cl)c2)c(=O)c2cc(F)c(N3CCCCCC3)cc21,i
Cc1nsc(NC(=O)NC(C)c2ccc(Cl)cc2)n1 (stereo not given),-1%
CN1CCC(N[C@@H]2CO[C@H](CNC(=O)C3CCCC3)[C@H]2O)CC1,3%[44.1 µM]
Cc1ccc([C@H]2CN(C(=O)c3[nH]nc(N)c3-c3ccccc3)C[C@@H]2N)o1,6%
Fc1cccc(-c2cnc(Nc3cncnc3)c3c2CCO3)c1,-27%[44.1 µM]
COc1cccc([S+](=O)([O-])N2CCC3(CC2)CC(=O)Nc2ccccc2O3)c1,-10%
Cc1cnc(C)c(-c2cc(O)c3c(c2)CN(C(=O)C2CCOC2)CCO3)n1 (stereo not given),-16%
CCOc1ccccc1N1CCN(C(=O)c2ccc3c(c2)N(C)C2CCCCN2C3=O)CC1 (stereo not given),5µM*
COCCNC(=O)C[C@@H]1C[C@H]2O[C@H](CNCc3cnccc3Cl)[C@@H](O)[C@H]2O1,-23%[44.1 µM]
O=c1cc(CN2CCCC(CCc3ccccc3C(F)(F)F)C2)[nH]c(=O)[nH]1 (stereo not given),-12%
COc1ccccc1NS(=O)(=O)c1cc2c(cc1Cl)NC(=O)CO2,8.9µM*
CCOc1ccccc1NC(=O)c1c(NC(=O)c2ccccc2C)sc2c1CCC(C)C2 (stereo not given),i
CCn1cc(S(=O)(=O)N2C[C@H]3CN(CCO)C[C@@]3(C(=O)O)C2)cn1,1%
c1ccc(OCc2nc(C3CCCNC3)no2)cc1 (stereo not given),5.6µM*
